Several values for one entry are separate records, joined by “and”; a condition that tells them apart may be missing. Equal entries are not always repeated. Where a structure was tested more than once in an assay, its records may differ in their call. Activity calls are given as the source filed them. How the source made its calls: active means hit-call score of the fitted dose curve at least 0.9, where 1 is the maximum; inactive means score below 0.9.
Test: CCTE_Shafer_MEA_dev_per_network_spike_spike_percent: CCTE's Neural Network Formation Assay for Percent of Spikes in a Network Spike, Shafer Lab (AID 2284054)
Procedure: CCTE_Shafer_MEA_dev assay is conducted using Axion Biosystems 48 well microelectrode array (MEA) plates and Maestro recording system. Each well of the MEA plate contains a grid of 16 microelectrodes embedded in the culture surface. Electrically active cells, such as neurons, can be cultured over the electrodes, and electrical activity in these cells can be recorded extracellularly. The spontaneous firing of neurons is captured from each electrode on a microsecond timescale providing both temporally and spatially precise data. […] The CCTE_Shafer_MEA_dev assay uses primary cultures of rat cortical neurons. Recordings are made on days post-plating 5, 7, 9 and 12. As these cultures mature over time, neural networks develop functional activity and form cohesive networks in which electrical activity can be highly coordinated. CCTE_Shafer_MEA_dev_per_network_spike_spike_percent is 1 of 19 assay components of the CCTE_Shafer_MEA_dev assay. It measures the percent of spikes (action potential firings) in a network spike (temporally-clustered group of spikes across multiple electrodes) as the number of spikes that occur within a 0.05 s time window at the peak of a network spike divided by the total number of spikes during a recording in a microelectrode array (MEA) using Axion Biosystems Maestro 768 channel amplifier with the AxIS adaptive spike detector. To collapse across multiple recordings made on days post-plating 5, 7, 9 and 12, the trapezoidal area-under-the-curve of the component is calculated.Data from the assay component CCTE_Shafer_MEA_dev_per_network_spike_spike_percent was analyzed into 1 assay endpoint. This assay endpoint, CCTE_Shafer_MEA_dev_per_network_spike_spike_percent, was analyzed in the negative analysis fitting direction relative to DMSO as the negative control and baseline of activity. Using a type of functional reporter, gain or loss-of-signal activity can be used to understand electrical activity.
On the day prior to culture, each well was coated thoroughly with 150 uL of 0.05% polyethyleneimine (PEI, Sigma Cat P3143) in 50 mM HEPES (Sigma Cat H7523) at a pH of 8. The plate was incubated at 37C for one hour. PEI was rinsed out with 500 uL of sterile water three times. Plates were stored at 4C until the day of culture. This culture was plated at a seeding density of 1.5 x 10^5 cells/well on a 48-well MEA plate, prepared as described above. Cells were administered via a 25 uL media/laminin ([…]; Sigma Cat L2020-1MG) drop directly onto the microelectrode array, as adding the cells with the laminin results in better attachment than pre-coating with laminin. After 2 hours, an additional 475 uL of cortical media was added and the cells returned to the incubator. Exposure starts at day 0 of plating and is continued over twelve days of network development until the experiment is terminated. Cells are fed with fresh medium on DIV 5 and 9, following the recordings on those days. The entire volume of media in the well is exchanged and any vehicle or compound treatment is renewed. Complete details are found in OP-NHEERL/ISTD/SBB/TJS/2015-03-r0 (available on request, email shafer.tim@epa.gov). Measurement of the electrical activity is non-invasive, and recordings can be made from the same plate over multiple different days of the culture. In cortical neurons, this allows for the measurement of extracellular action potentials over the period during which networks form in the MEA plate.

| SMILES | outcome | AC50 |
| --- | --- | --- |
| CCOP(=S)(OCC)Oc1nc(Cl)c(Cl)cc1Cl | inactive | 23.4 µM (active) and 20.2 µM (active) |
| C=C(C)C(=O)[O][Sn]([CH2]CCC)([CH2]CCC)[CH2]CCC |  | 1.98 µM (active) |
| O=C(O)C(F)(F)C(F)(F)C(F)(F)C(F)(F)C(F)(F)C(F)(F)C(F)(F)C(F)(F)C(F)(F)C(F)(F)F | inactive |  |
| O=C(O)C(F)(F)C(F)(F)C(F)(F)C(F)(F)C(F)(F)C(F)(F)F | inactive |  |
| COP(=O)(OC)O/C(=C\Cl)c1cc(Cl)c(Cl)cc1Cl | inactive |  |
| CC(C)(C)c1cc(O)ccc1O |  | 5.23 µM (active) |
| CC(=O)[O][Hg][c]1ccccc1 |  | 0.0173 µM (active) |
| CCC(=O)C(CC(C)N(C)C)(c1ccccc1)c1ccccc1 (stereo unspecified) |  | 7.25 µM (active) |
| ClC1(Cl)C2(Cl)C3(Cl)C4(Cl)C(Cl)(Cl)C5(Cl)C3(Cl)C1(Cl)C5(Cl)C24Cl (stereo unspecified) |  | 2.32 µM (active) |
| Cn1sc(Cl)cc1=O |  | 7.62 µM (active) |
